Bioassay records as filed in PubChem BioAssay.
Cruzain noTriton – cruzain (T. cruzi) inhibition without detergent. P25779. Potency, µM, usual class: inhibitors. 2.3% of 200,000 active. purified cruzain, Z-FR-AMC fluorescence, no detergent; further: nearly all actives have a fitted effect of over 40% in size
Target sequence (P25779 123-467 limits assumed): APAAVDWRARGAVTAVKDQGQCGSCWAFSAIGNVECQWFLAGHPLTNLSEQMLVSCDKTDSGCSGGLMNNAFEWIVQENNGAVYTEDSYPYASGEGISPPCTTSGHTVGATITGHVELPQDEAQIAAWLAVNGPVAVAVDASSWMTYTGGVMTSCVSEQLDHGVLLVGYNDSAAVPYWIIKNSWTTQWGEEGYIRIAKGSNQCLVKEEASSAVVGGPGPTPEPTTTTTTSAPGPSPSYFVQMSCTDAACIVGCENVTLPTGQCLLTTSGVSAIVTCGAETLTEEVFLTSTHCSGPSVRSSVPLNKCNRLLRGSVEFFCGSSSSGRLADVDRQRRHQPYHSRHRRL
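Purified cruzain at 1.5 nM, pre-incubated 15 min with compound at room temperature in 100 mM sodium acetate pH 5.5, 5 mM DTT, 0.00005% Triton X-100. Reaction started with 2 uM Z-FR-AMC; AMC fluorescence increase over 60 s gives rate.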
Cruzain inh Det – blocks cruzain activity in presence of Triton detergent; Potency, µM, hits mostly inhibitors; purified cruzain, Z-FR-AMC fluorescence, 0.01% Triton; 0.43% of 200,000 active; further: nearly all actives have a fitted effect of over 40% in size
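Cysteine protease activity tested under reducing, mildly acidic conditions (100 mM sodium acetate pH 5.5, 5 mM DTT) plus 0.01% Triton X-100. Cruzain 1.5 nM; substrate Z-FR-AMC 2 uM; 15 min compound preincubation at room temperature.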
Numbers stand for hits; n = inactive; u = inconclusive. Most compounds without a hit are left out; they make up all but 2.4% or so of the library. The call rests on the fitted dose curve; in most records, active means well fitted curve in the direction sought with a large enough effect; inconclusive means small, poorly fitted or top-dose-only effect, or another doubt; inactive means no such curve, though single readings can be large; an effect the other way counts as inactive or inconclusive.

SMILES | Cruzain noTriton | Cruzain inh Det
O=C(CN1CCc2ccccc21)Nc1ccc2c(c1)OCO2 | 13µM | n
CC(=O)c1c(C)[nH]c(C(=O)COC(=O)CNS(=O)(=O)c2ccccc2)c1C | n | n
CCCCCCCCCCCCCCC[C@H](O)[C@H](N)CO | n | n
COc1cc(C2c3c(-c4ccccc4O)n[nH]c3C(=O)N2Cc2ccco2)ccc1OCC(C)C (configuration not stated) | u | n
O=C(COC(=O)c1n[nH]c2ccccc12)Nc1ccc([N+](=O)[O-])cc1 | 10µM | n
Cc1ccccc1NC1=C/C(=N\S(=O)(=O)c2cccs2)c2ccccc2C1=O | u | n
CC(C)CC(C(=O)Nc1oc(-c2ccco2)c(-c2ccco2)c1C#N)N1C(=O)c2ccccc2C1=O (configuration not stated) | 32µM | n
O=C(/C=C/c1cccs1)c1ccc(NC(=O)c2cccc(Br)c2)cc1 | 15.8µM | n
Fc1ccccc1Nc1nc2ccccc2n2nnnc12 | 25µM | n
Cc1cccc(OC(=O)c2nc(SCc3ccccc3F)ncc2Cl)c1 | n | n
CCN(c1ccccc1)c1nnc(NC(=O)Nc2ccccc2F)s1 | n | n
CCOC(=O)c1ccc(NC(=O)c2ccc(NC(=O)c3ccccc3)cc2)cc1 | n | n
COc1ccc(/C=C2\SC(=O)N=C2N)cc1 | 32µM | n
Cc1ccc(-n2ncc(C(=O)Nc3ccc4c(c3)OCCO4)c2C2CCN(C(=O)OC(C)(C)C)CC2)cc1C | n | n
Cc1ccc(NC(=O)c2nnn(Cc3ccccc3)c2N)cc1C | n | n
O=C(CCCn1c(=O)c2ccccc2n(Cc2ccc(F)cc2Cl)c1=O)NCCc1ccc(Cl)cc1 | n | n
O=C(CSCc1ccc(F)cc1)N1CCc2c([nH]c3ccccc23)C1c1ccccc1 (configuration not stated) | n | n
COc1ccc(NS(=O)(=O)c2ccc(NS(=O)(=O)c3ccc4c(c3)OCCO4)cc2)cc1 | n | n
Cc1cc(C)nc(SCc2ccc(C(=O)N/N=C/c3cccc(O)c3O)cc2)n1 | n | n
O=C(Nc1ccc(OC(F)(F)F)cc1)C(Cc1ccccc1)NS(=O)(=O)c1cccc2nsnc12 (configuration not stated) | n | n
CC(C)n1c(SCC(=O)c2ccc(F)cc2)nc2c(sc3ccccc32)c1=O | n | n
CCOC(=O)c1c(NC(=O)c2ccccc2OCC)sc2c1CCC(CC)C2 (configuration not stated) | n | n
Cc1nc(NC(=O)c2ccccc2)sc1-c1csc(Nc2ccc(Cl)cc2)n1 | 4µM | n
COc1ccc(Cl)cc1NC(=O)C/C(C)=N/NC(=O)CC#N | n | n
Cc1cc(C(=O)COC(=O)CC2Sc3ccccc3NC2=O)c(C)n1-c1ccc2c(c1)OCO2 (configuration not stated) | 25µM | n
SMILES | Cruzain noTriton | Cruzain inh Det
COc1ccccc1CNS(=O)(=O)c1cc(C(=O)Nc2cccc(C(F)(F)F)c2)ccc1F | n | n
O=C(c1cccc(N2C(=O)C3CC=CCC3C2=O)c1)N1CCN(c2ccccc2)CC1 (configuration not stated) | 15.8µM | 22.4µM
O=C(COC(=O)c1cccc([N+](=O)[O-])c1)c1ccc(OCc2ccccc2)cc1 | 25µM | n
COc1ccc(S(=O)(=O)Nc2cccc(-c3ccc(N4CCC(C)CC4)nn3)c2)cc1OC | n | n
CCc1ccc(C2C(C(=O)Nc3ccc(Cl)cc3)=C(C)Nc3ncnn32)cc1 (configuration not stated) | u | n
O=C(NCc1ccc(Cl)cc1)c1ccc2c(c1)NC(=O)C(CS(=O)(=O)Cc1ccccc1Cl)N2 (configuration not stated) | 25µM | n
COc1ccc(-c2noc(CSc3nc4sc(C)c(C)c4c(=O)n3-c3ccccc3)n2)cc1OC | n | n
Cc1cc(C)cc(OCCSc2nc3ccc(NC(=O)c4cccs4)cc3s2)c1 | 20µM | n
O=C(O)c1ccc(S(=O)(=O)c2ccccc2)cc1 | n | n
O=C(NC1CCCC1)c1cc2c(ccc3ccccc32)o1 | n | n
O=C(CSc1nc2ccccc2[nH]1)c1ccc2c(c1)OCO2 | 2.5µM | n
CCN(C(=O)C1CCN(S(=O)(=O)c2cc(Br)cc3c2N(C(C)=O)CC3)CC1)c1cccc(C)c1 | u | n
CCCn1c(CCC(=O)Nc2cc(Cl)c(OC)cc2OC)nc2cccnc21 | n | n
CN1c2ccccc2C(C)(C)C12C=Cc1cc(O)ccc1O2 (configuration not stated) | n | n
O=C(Nc1nc2ccc(SC(F)F)cc2s1)c1ccc2c(c1)S(=O)(=O)c1ccccc1C2=O | 5µM | n
O=C(Nc1ccc(F)cc1)Nc1ccc(Cl)cn1 | n | n
O=C(COC(=O)c1cc([N+](=O)[O-])ccc1NCc1ccccc1)NCc1ccccc1Cl | n | n
CCCc1nnc(NC(=O)c2cc3ccccc3oc2=O)s1 | n | n
Oc1ccc(Br)cc1-c1cc(-c2ccccc2)n[nH]1 | n | n
O=C(CSc1ncc(-c2ccccc2)[nH]1)Nc1ccc(Cl)cc1 | n | n
Cc1cc(=O)oc2c(CN(C)Cc3ccccc3)c(O)ccc12 | u | 20µM
O=C(N/N=C/c1ccc([N+](=O)[O-])o1)c1cc(-c2cccc(Br)c2)nc2ccccc12 | u | n
COc1cc(NC(=O)COC(=O)CNS(=O)(=O)c2ccc(F)c(F)c2F)cc(OC)c1 | 25.1µM | 28.2µM
Cc1ccc(CCNC(=O)CCN2N=C(c3ccc(C)cc3)CCC2=O)cc1 | u | n
CN(C)c1ccc(/C=N/N=C2/NC(=O)/C(=C/c3ccc([N+](=O)[O-])cc3)S2)cc1 | 6.3µM | n
SMILES | Cruzain noTriton | Cruzain inh Det
Fc1ccc(-c2nc(Nc3cccc(C(F)(F)F)c3)nc3c2COc2ccccc2-3)cc1 | u | n
Cc1ccccc1NC(=O)Cn1nnc(S(=O)(=O)c2ccc(C(C)(C)C)cc2)c1N | 7.94µM | n
CC1CCN(S(=O)(=O)c2ccc3c(c2)c(=O)c(C(=O)NCc2ccc(Cl)cc2)cn3C)CC1 | n | n
CCOc1ccc(C2Nc3ccccc3-c3nnc(SCc4ccccc4)nc3O2)cc1OC (configuration not stated) | n | n
Cc1ccc(CNC(=O)c2ccc(Cn3c(SCc4ccc(F)cc4)nc4cccnc43)cc2)o1 | n | n
COCCNC(=O)c1c(NC(=O)Cc2coc3cc(C)ccc23)sc2c1CCCC2 | n | n
Fc1cccc(CSc2nc(NCCc3ccccc3)c3ccccc3n2)c1 | n | n
O=C(NCCn1ccc2ccccc21)c1ccc(Cl)cc1 | n | n
O=C(CCc1ccccc1)NCc1ccccn1 | n | n
Cc1cc(C(=O)CN2C(=O)NC3(CCCc4ccccc43)C2=O)c(C)n1Cc1ccccc1 (configuration not stated) | 25µM | n
CO[C@]12CC(COC(=O)c3cncc(Br)c3)CN(C)[C@@H]1Cc1cn(C)c3cccc2c13 (some centres not stated) | n | n
COCCn1c(-c2ccco2)nc2nc3ccccc3nc21 | n | 28µM
Cc1ccc(N2CCN(C(=S)c3ccc(N(C)C)cc3)CC2)cc1 | 20µM | n
CCC1CCCCN1CCCNC(=O)c1c(C)oc2ncn(CC(C)C)c(=O)c12 (configuration not stated) | n | n
CC(C)c1ccc(NC(=O)Cn2nnc(C(=O)NCc3cccs3)c2N)cc1 | n | n
O=C(CSc1nc2ccccc2s1)Nc1ccc2c(c1)oc1ccccc12 | 16µM | n
